Screening results as filed in PubChem BioAssay.
Dicer processing – human Dicer pre-microRNA cleavage inhibition; Q9UPY3; 6% of 47,000 active; AID 1347074; cat-ELCCA pre-miR-21 Dicer processing, chemiluminescence; stronger effect = higher value; z-score at 25 µM; in the data active = z-score above about 3, passing the limit was not always enough;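 also: higher signal means more uncleaved substrate so more Dicer inhibition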
Hits are given with their value. Only a selection was taken, and hits are over-represented in it overall.

What do the screens show for `Cn1ncc2c(O/N=C(\N)c3cc(C(F)(F)F)cc(C(F)(F)F)c3)ncnc21`?
Dicer processing: inactive

What do the screens show for `Cc1ccc(NC(=S)Nc2ccccc2N)c(C)c1`?
Dicer processing: 6.95

How did O=C(OCCN(C1=NS(=O)(=O)c2ccccc21)c1ccccc1)c1cccs1 do in these assays?
Dicer processing: inactive

Results for O=S(=O)(Nc1nc2ccccc2nc1NCc1ccccc1)c1ccc(Cl)cc1 ?
Dicer processing: 6

How did CN(C)C(=O)c1c(NC(=O)c2ccccc2)sc2c1CCCC2 do in these assays?
Dicer processing: inactive

Results for CCOC(=O)c1c(Sc2ccccc2)cnn1C(=O)Nc1cccc(Cl)c1 ?
Dicer processing: inactive

What do the screens show for `Cc1ccc(S(=O)(=O)n2nc(-c3ccc(Cl)cc3)nc2N)cc1`?
Dicer processing: 3.18

Results for CC(=O)Nc1ccc(S(=O)(=O)Nc2ncccn2)cc1 ?
Dicer processing: inactive

What do the screens show for `C/C(=N\Nc1cc(Cl)ccc1Cl)c1csc(-c2ccccc2)n1`?
Dicer processing: inactive

Results for Cc1ccc(N2C(=O)C3CCC(C)CC3C2=O)cc1 (centres undefined) ?
Dicer processing: inactive

How did Cc1cc(=O)[nH]c(SCc2ccc(Br)cc2)n1 do in these assays?
Dicer processing: inactive

What do the screens show for `Cc1cccn2cc(-c3cccc(S(=O)(=O)N4CC(C)CC(C)C4)c3)nc12` (centres undefined)?
Dicer processing: inactive

How did N#C/C(=C\NC1CCN(Cc2ccccc2)CC1)S(=O)(=O)c1ccccn1 do in these assays?
Dicer processing: inactive

What do the screens show for `CCOC(=O)c1sc(N2C(=O)c3oc4ccccc4c(=O)c3C2c2cccc(Cl)c2)nc1C` (centres undefined)?
Dicer processing: inactive

What do the screens show for `CCOc1cc(S(=O)(=O)n2cc(C)nc2CC)ccc1Cl`?
Dicer processing: inactive

What do the screens show for `O=C(O)C1C2CCC(O2)C1C(=O)N1CCN(c2ccc(F)cc2)CC1` (centres undefined)?
Dicer processing: inactive

Results for CC(C)CC(=O)N1c2ccccc2NC2=C(C(=O)CC(C)(C)C2)C1c1cccs1 (centres undefined) ?
Dicer processing: inactive

Results for COc1ccc(OC)c(CN2CCN(C3CCCCC3)CC2)c1 ?
Dicer processing: 3.1

What do the screens show for `O=C(CSc1nccc(-c2cccs2)n1)Nc1ccccc1`?
Dicer processing: inactive

Results for COc1ccc(/C=C/c2nn3c(COc4ccccc4)nnc3s2)cc1 ?
Dicer processing: inactive

Results for O=C1/C(=C/c2ccc(Cl)cc2)N=C(c2ccccc2)N1c1ccc(F)cc1 ?
Dicer processing: 7.9

What do the screens show for `Cc1ccc(S(=O)(=O)Nc2cc(S(=O)(=O)c3ccc(C)cc3)c(O)c3ncccc23)cc1`?
Dicer processing: inactive

Results for O=c1cc(-c2ccccc2)nc2nc[nH]n12 ?
Dicer processing: inactive

How did CN(C)C=N/C(=N\OCc1c(F)cccc1Cl)c1ccc(Cl)cc1 do in these assays?
Dicer processing: inactive

Results for CCOC(=O)N(/N=C/c1sc2ccccc2c1C)SC(Cl)(Cl)Cl ?
Dicer processing: inactive

Results for CC(C)(C)/C(O)=C/c1nc2cc([N+](=O)[O-])ccc2[nH]c1=O ?
Dicer processing: inactive

What do the screens show for `Cc1ccc(CC2CC(=O)N(c3ccncc3)C2=O)cc1` (centres undefined)?
Dicer processing: inactive

What do the screens show for `Cc1c2c(=O)n(-c3ccccc3)[nH]c2cc(=O)n1Cc1ccco1`?
Dicer processing: 3.3

How did O=c1cc(CSc2ccc(Cl)cc2)nc2nc[nH]n12 do in these assays?
Dicer processing: 4.39

What do the screens show for `Cc1nc2ccc(F)cc2c2c1CCN2c1ccccc1`?
Dicer processing: inactive

What do the screens show for `Cc1cc(C)cc(Oc2coc3cc(OC(=O)c4ccco4)ccc3c2=O)c1`?
Dicer processing: inactive

Results for Cc1cc(Cc2ccc(Cl)cc2)c(=O)[nH]n1 ?
Dicer processing: inactive

What do the screens show for `CCOC(=O)c1c(NC(=O)CCC(=O)O)sc2c1CCCC2=O`?
Dicer processing: 3

How did Cc1ccc2oc(=O)n(Cc3ccc(F)cc3)c2c1 do in these assays?
Dicer processing: inactive

How did COc1ccc(C2N=C(N)Nc3nc4ccccc4n32)c(OC)c1 (centres undefined) do in these assays?
Dicer processing: inactive

Results for O=[N+]([O-])c1cc(Cl)ccc1Sc1ccccn1 ?
Dicer processing: inactive

What do the screens show for `O=S(=O)(c1ccc(-c2cn3ccccc3n2)cc1)N1CCOCC1`?
Dicer processing: inactive

How did CCOC(=O)C1=C(C)NC2=C(C(=O)CC(C)(C)C2)C1c1ccccc1 (centres undefined) do in these assays?
Dicer processing: inactive

How did COC(=O)c1ccccc1N(Cc1c(F)cccc1Cl)S(C)(=O)=O do in these assays?
Dicer processing: inactive

Results for CC1(C)C=Cc2cc(/C(N)=N/OC(=O)Nc3cccc(C(F)(F)F)c3)ccc2O1 ?
Dicer processing: inactive

How did N#Cc1cc2c(nc1SCC(N)=O)CCCC2 do in these assays?
Dicer processing: inactive

Results for O=C(ON=C(c1ccc(F)cc1)c1ccc(F)cc1)c1ccc(Cl)cc1 ?
Dicer processing: inactive

What do the screens show for `COc1cc(Cl)ccc1N/N=C(\C#N)C(N)=O`?
Dicer processing: 5

How did Cc1ccccc1NC(=S)N1CC(C)OC(C)C1 (centres undefined) do in these assays?
Dicer processing: inactive

Results for Cc1cc(C)c2oc(-c3ccc(C)c(NC(=O)c4ccc([N+](=O)[O-])o4)c3)nc2c1 ?
Dicer processing: inactive

How did Cn1cc(C(=O)O/N=C(\N)c2ccc(C(C)(C)C)cc2)c(C(F)(F)F)n1 do in these assays?
Dicer processing: inactive

Results for O=C(O)/C=C/C(=O)NCc1ccc(F)cc1 ?
Dicer processing: inactive

What do the screens show for `CCCCN1CC(C(=O)OCC)=C(O)C1=O`?
Dicer processing: inactive

What do the screens show for `O=C(NCc1ccccc1)N/N=C/c1cccs1`?
Dicer processing: inactive

How did N#Cc1c(-c2cccs2)cc(-c2cccs2)nc1OCC(=O)c1ccc(-c2ccccc2)cc1 do in these assays?
Dicer processing: inactive

How did CCNC(=S)N/N=C/c1cc(OC)c(OC)c(OC)c1 do in these assays?
Dicer processing: inactive

How did Cc1cc2nc(-c3cc4cc(Cl)cc(Cl)c4oc3=O)[nH]c2cc1C do in these assays?
Dicer processing: 4.7

How did O=C(O)/C=C\C(=O)NCCC1=CCCCC1 do in these assays?
Dicer processing: inactive

How did Cc1cccc(Cl)c1/C=N/Nc1ccc(-c2csnn2)cc1 do in these assays?
Dicer processing: inactive

How did Cc1onc(-c2c(Cl)cccc2Cl)c1C(=O)Oc1cccc2cccnc12 do in these assays?
Dicer processing: inactive

What do the screens show for `Cc1noc(/C=C/c2ccc(Sc3ccc(Cl)cc3)o2)c1[N+](=O)[O-]`?
Dicer processing: inactive

How did CC(=O)/C(C=Nc1cccc(F)c1C#N)=C(\C)O do in these assays?
Dicer processing: inactive

How did O=C(Oc1ccc(Cl)cc1Cl)c1cc(-c2ccccc2)c(C(F)(F)F)s1 do in these assays?
Dicer processing: inactive

How did CCOC(=O)c1cnc(C(F)(F)F)nc1NNC(=O)c1ccc(Cl)cc1 do in these assays?
Dicer processing: 3.2

How did CSc1nnc2c(n1)OC(c1ccc(F)cc1)N(C(C)=O)c1ccccc1-2 (centres undefined) do in these assays?
Dicer processing: inactive

Results for O=C(CCN(Cc1ccco1)S(=O)(=O)c1ccc(Cl)cc1)NNS(=O)(=O)c1cccs1 ?
Dicer processing: inactive

What do the screens show for `CCC(C)(C)NC(=S)N/N=C/c1ccccc1SC(C)(C)C`?
Dicer processing: inactive

What do the screens show for `CCOC(=O)CC1=Nc2ccccc2NC(=O)C1`?
Dicer processing: inactive

What do the screens show for `CSc1ccc(C2Nc3ccccc3-c3cc(C)nn32)cc1` (centres undefined)?
Dicer processing: 4.8
